Test results as given in PubChem BioAssay (NCATS).
Several values for one entry are separate records, joined by “and”; a condition that tells them apart may be missing. Identical values can stand only once. Inconclusive results are not listed. The source holds several records for some structures; these can differ, active in one and inactive in another. Activity calls are given as the source filed them. Calls come from the whole dose curve; as a rule, active = well fitted inhibition curve with a large enough effect; inconclusive = small, poorly fitted or top-dose-only effect; inactive = flat fitted curve, though single readings scatter.

Columns and labels:
Assay in all cases: qHTS profiling for inhibitors of Plasmodium falciparum proliferation (AID 504749); note: nearly all actives have a fitted effect of over 60% in size
Conditions in all cases: P. falciparum in erythrocytes, SYBR Green DNA, 72 h; series mostly up to 28.7 µM
CP203 = system: CP203
Outline: (§1)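 Parasite proliferation within erythrocytes, 72 h exposure. Endpoint: SYBR Green I fluorescence after overnight lysis at room temperature. Controls: 0.29 uM artemisinin, DMSO.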

CP211 = system: CP211
Outline: as §1

CP215 = system: CP215
Outline: as §1

CP217 = system: CP217
Outline: as §1

CP237 = system: CP237
Outline: as §1

CP238 = system: CP238
Outline: as §1

CP247 = system: CP247
Outline: as §1

CP250 = system: CP250
Outline: as §1

CP252 = system: CP252
Outline: as §1

CP256 = system: CP256
Outline: as §1

Measured: Potency
Potency is the fitted concentration of half-maximal effect.

O=C1C2CC=CCC2C(=O)N1SC(Cl)(Cl)Cl (stereo not drawn)
inactive: all assays above

C[N+]1(C)CCCCC1COC(=O)C(O)(c1ccccc1)c1ccccc1 (stereo not drawn)
not listed: CP256
inactive: all other assays above

N#CN
inactive: all assays above

CCON=O
inactive: all assays above

N#CC1(N2CCCCC2)CCCCC1
inactive: all assays above

C[N+]1(C)C2CCC1CC(OC(=O)c1c[nH]c3ccccc13)C2 (stereo not drawn)
inactive: all assays above

CNC(C)C(O)c1ccc(O)cc1 (stereo not drawn)
inactive: all assays above

CCC(N)Cc1c[nH]c2ccccc12 (stereo not drawn)
inactive: all assays above

CCCC(C)(COC(N)=O)COC(=O)NC1CC1 (stereo not drawn)
inactive: all assays above

C=CCN1CCC23c4c5ccc(O)c4O[C@H]2C(=O)CC[C@@]3(O)C1C5 (stereo partly drawn)
inactive: all assays above

[N-]=[N+]=CC(=O)OCC(N)C(=O)O (stereo not drawn)
inactive: all assays above

C#CC(C)(O)CC (stereo not drawn)
inactive: all assays above

O=Cc1ccco1
inactive: all assays above

CC(C)CCON=O
inactive: all assays above

CC(N)Cc1ccc(O)cc1 (stereo not drawn)
inactive: all assays above

COCC(C)N(C(=O)CCl)c1c(C)csc1C (stereo not drawn)
inactive: all assays above

ClC(Cl)(Cl)Cl
inactive: all assays above

[O]=[Cd]
inactive: all assays above

FC(F)OC(F)(F)C(F)Cl (stereo not drawn)
inactive: all assays above

ClC1C(Cl)C(Cl)C(Cl)C(Cl)C1Cl (stereo not drawn)
inactive: all assays above

ClCC1CO1 (stereo not drawn)
inactive: all assays above

O=C(O)C(Cl)(Cl)Cl
inactive: all assays above

O=C(CS(=O)C(c1ccccc1)c1ccccc1)NO (stereo not drawn)
inactive: all assays above

NCC(O)c1cccc(O)c1 (stereo not drawn)
inactive: all assays above

CCC1(CC)C(=O)NC(=O)N(C)C1=O
inactive: all assays above

Cn1sc(Cl)cc1=O
inactive: all assays above

C/C(=C\c1csc(C)n1)[C@@H]1C[C@@H]2O[C@]2(C)CCC[C@H](C)[C@H](O)[C@@H](C)C(=O)C(C)(C)[C@@H](O)CC(=O)O1
active: CP203 2.4 nM | CP211 3 nM | CP215 3.8 nM | CP217 4 nM | CP237 1.6 nM | CP238 3.2 nM | CP247 2.8 nM | CP250 7.1 nM | CP252 3.5 nM | CP256 2.2 nM

c1ccc2cc(CC3=NCCN3)ccc2c1
inactive: all assays above

O=C1CCCCC1CN1CCCCC1 (stereo not drawn)
inactive: all assays above

O=[N+]([O-])c1ccc(F)c([N+](=O)[O-])c1
inactive: all assays above

CC(C)(C)c1cc(O)ccc1O
8.91 µM (active) and inactive: CP252
active: CP203 15100 nM | CP215 10700 nM | CP217 8910 nM | CP237 6310 nM | CP238 10000 nM | CP247 4470 nM | CP250 7940 nM | CP256 11200 nM
12 µM (active) and inactive: CP211

CC(=O)O[C@H]1CC[C@H]2[C@@H]3CCC4=CC(=O)CCC4=C3C=C[C@]12C
inactive: all assays above

O=C(NCNC(=O)NC1C(=O)NC(=O)N1CO)NC1C(=O)NC(=O)N1CO (stereo not drawn)
inactive: all assays above

Clc1ccc(C2(Cn3cncn3)OCCO2)c(Cl)c1
inactive: all assays above

C[C@H]1CC[C@@H]2[C@@H](C)[C@H]3[C@H](C[C@H]4[C@@H]5CC=C6CC(O[C@@H]7O[C@H](CO)[C@H](O)[C@H](O[C@@H]8O[C@H](CO)[C@@H](O)[C@H](O)[C@H]8O)[C@H]7O[C@H]7O[C@@H](C)[C@H](O)[C@@H](O)[C@H]7O)CC[C@]6(C)[C@H]5CC[C@]34C)N2C1 (stereo partly drawn)
not listed: CP256
inactive: all other assays above

CCCC(C)C1(CC)C(=O)NC(=O)NC1=O (stereo not drawn)
inactive: all assays above

O=[N+]([O-])c1ccccc1
inactive: all assays above

O=[N+]([O-])C(Br)(CO)CO
inactive: all assays above

CCCCNCC(O)c1ccc(O)cc1 (stereo not drawn)
inactive: all assays above

ClC=C(Cl)Cl
inactive: all assays above

O=c1[nH]cc(N(CCCl)CCCl)c(=O)[nH]1
inactive: all assays above

CNC1(c2ccccc2Cl)CCCCC1=O (stereo not drawn)
active: CP237 8.91 µM and 7.94 µM
inactive: all other assays above

CC(Cc1ccccc1)NC=O (stereo not drawn)
inactive: all assays above

CCCCCl
inactive: all assays above

O=[N+]([O-])c1cc(I)c(O)c(I)c1
inactive: all assays above

S=C=S
inactive: all assays above

CCC1(C)CC(=O)NC(=O)C1
inactive: all assays above
